# The campaign covered roughly 69,000 compounds. About 1,000 (1.4%) showed an effect of 50% or more. The entries come from a sample that favours strong results as a whole.
# Test system: Leishmania donovani
# Experiment: Leishmania intramacrophage assay
# Type: functional, organism-based
# Parameters: scale not given: in the data most compounds retested in dose-response had high values
compound,measurement,setting,value
CN1C(=O)C2(CCN(CC3CC3)CC2)c2ccccc21.O=C(O)C(F)(F)F,Percent Effect,"30 µM, 30.03 µM",16.21%
CN(C)[C@@H]1CCN(C(=O)Cc2ccc(F)cc2)[C@H]1Cc1ccncc1.O=C(O)C(F)(F)F.O=C(O)C(F)(F)F,Percent Effect,"30.3 µM, […]",29.68%
Cc1cccc(CN2CC[C@@H]3[C@@H]2CCN3C(=O)c2ccoc2C)n1.O=C(O)C(F)(F)F.O=C(O)C(F)(F)F,Percent Effect,"30.3 µM, […]",32.03%
Cc1[nH]c(C2(N)CCCCC2)nc(=O)c1C.Cl,Percent Effect,"30.3 µM, […]",27.19%
Cc1cnc(C(=O)N2C[C@H]3CN(Cc4cccnc4)C[C@H]3C2)cn1.O=C(O)C(F)(F)F.O=C(O)C(F)(F)F,Percent Effect,"30.3 µM, […]",19.7%
Cc1noc(C)c1CN1C[C@@H]2C[C@H](C(=O)NCC3CC3)N(C)[C@@H]2C1.O=C(O)C(F)(F)F.O=C(O)C(F)(F)F,Percent Effect,"30.3 µM, […]",-4.016%
CCN1CC2(CC1=O)CN(Cc1ccccn1)CCN(C(C)=O)C2.O=C(O)C(F)(F)F.O=C(O)C(F)(F)F (stereo unspecified),Percent Effect,"30.3 µM, […]",0.8966%
O=C(O)C(F)(F)F.O=C(O)C(F)(F)F.c1ccc(CN2CC[C@H]3CO[C@H](CNc4ncccn4)[C@H]3C2)cc1,Percent Effect,"30.3 µM, […]",8.127%
O=C(O)C(F)(F)F.O=C(O)C(F)(F)F.c1cncc(COC[C@H]2CC[C@H]3[C@H](CCN3Cc3nccs3)O2)c1,Percent Effect,"30.3 µM, […]",98.87%
CN(C)C(=O)CN1CC[C@@H]2O[C@@H](COCc3cccnc3)CC[C@@H]21.O=C(O)C(F)(F)F.O=C(O)C(F)(F)F,Percent Effect,"30.3 µM, […]",38.61%
O=C(O)C(F)(F)F.O=C(O)C(F)(F)F.c1cncc(COC[C@H]2CC[C@H]3[C@H](CCN3Cc3cccs3)O2)c1,Percent Effect,"30 µM, 30.03 µM",31.53%
COc1cc(CNC(C)Cn2cccn2)cc(Cl)c1OC.Cl (stereo unspecified),Percent Effect,30 µM,29.92%
Cc1cc(CN2C[C@@H]3COC[C@]3(CNC(=O)c3ccsc3)C2)no1.O=C(O)C(F)(F)F,Percent Effect,"30.3 µM, […]",18.56%
O=C(O)C(F)(F)F.O=C(c1ccc[nH]1)N1CCC2(CCCN2Cc2cccnc2)CC1,Percent Effect,"30.3 µM, […]",12.17%
Cn1cc(N2CCC3(CCN(Cc4cccnc4)C3)C2=O)cn1.O=C(O)C(F)(F)F.O=C(O)C(F)(F)F (stereo unspecified),Percent Effect,"30 µM, 30.03 µM",-14.07%
Cn1cc(CN2CCC3(CCCN3Cc3cccnc3)CC2)cn1.O=C(O)C(F)(F)F.O=C(O)C(F)(F)F.O=C(O)C(F)(F)F,Percent Effect,"30.3 µM, […]",63.2%
COCCN1C[C@@H]2[C@@H](OC)CCN(C(=O)Cc3ccccc3)[C@@H]2C1.O=C(O)C(F)(F)F,Percent Effect,"30.3 µM, […]",35.25%
COc1cc(C2SCC(=O)Nc3[nH]ncc32)cc2c1OCO2 (stereo unspecified),Percent Effect,"30.3 µM, […]",1.862%
COc1cc(C2SCC(=O)Nc3[nH]ncc32)cc(OC)c1OC (stereo unspecified),Percent Effect,"30.3 µM, […]",56.1%
COc1cc(C2SCC(=O)Nc3[nH]ncc32)c(OC)c2c1OCO2 (stereo unspecified),Percent Effect,"30.3 µM, […]",8.87%
CCOc1ccc(-c2cc(CCN)ccc2OC)cc1,Percent Effect,"30.3 µM, […]",-5.145%
C[C@@H]1C(=O)NC[C@H]2CN(Cc3ccsc3)C[C@H]21.O=C(O)C(F)(F)F,Percent Effect,"30 µM, 30.03 µM",28.53%
O=C(O)C(F)(F)F.c1cnc(N2CCC3(CCCN(CC4CC4)C3)CC2)nc1,Percent Effect,"30.3 µM, […]",32.8%
CC(C)CCN1C[C@@H]2OCCN(c3ncc(F)cn3)[C@@H]2C1.O=C(O)C(F)(F)F,Percent Effect,"30.3 µM, […]",-5.572%
Cc1nc(CO[C@@H]2CN(Cc3cccnc3)[C@@H]3COC[C@@H]32)cs1.O=C(O)C(F)(F)F.O=C(O)C(F)(F)F,Percent Effect,"30.3 µM, […]",21.07%
Cl.Cl.c1cncc(COC[C@@H]2CCC[C@@]23CNCCO3)c1,Percent Effect,"30.3 µM, […]",73.99%
COCC1CC2(CCN(Cc3cccnc3)CC2)CN1C(C)C (stereo unspecified),Percent Effect,"30.3 µM, […]",20.26%
Cc1cc(CN2CC[C@H]3C[C@@H](c4nccs4)O[C@@H]3C2)no1,Percent Effect,"30.3 µM, […]",12.1%
O=C(N1CCOCC1)[C@@]12CCO[C@@H]1CCN(Cc1ccncc1)C2.O=C(O)C(F)(F)F.O=C(O)C(F)(F)F,Percent Effect,"30.3 µM, […]",2.48%
CN(C)C[C@H]1C[C@@H]2CN(Cc3ccco3)C[C@@H]2O1.O=C(O)C(F)(F)F.O=C(O)C(F)(F)F,Percent Effect,"30.3 µM, […]",-9.327%
COCCN1C[C@@H]2COC[C@@H](CC(=O)NCc3cccnc3)[C@@H]2C1.O=C(O)C(F)(F)F.O=C(O)C(F)(F)F,Percent Effect,"30.3 µM, […]",44.79%
CN(C)c1nccc(N2CCO[C@H]3CN(Cc4ccco4)C[C@H]32)n1,Percent Effect,"30.3 µM, […]",57.89%
O=C(O)C(F)(F)F.O=C(O)C(F)(F)F.c1cncc(CN2CC[C@H]3O[C@@H](COCC4CC4)CC[C@H]32)c1,Percent Effect,"30 µM, 30.03 µM",39.71%
O=C(O)C(F)(F)F.O=C(O)C(F)(F)F.c1cncc(OC[C@]23COC[C@H]2CN(C2CCC2)C3)c1,Percent Effect,"30.3 µM, […]",24.17%
Fc1ccccc1CN1C[C@@H]2OCCN(c3ncccn3)[C@@H]2C1,Percent Effect,"30.3 µM, […]",15.52%
O=C(Nc1ccc(F)cc1)N1CCC(CO)(Nc2ccccc2)CC1,Percent Effect,"30.3 µM, […]",1.566%
O=C(O)C(F)(F)F.c1cnc(N2CCCC3(CCN(CC4CCC4)C3)C2)nc1 (stereo unspecified),Percent Effect,"30.3 µM, […]",67.66%
CC(C)CN1CCC2(CC1)C(=O)Nc1ccc(C(=O)NC(C)C)cc12.O=C(O)C(F)(F)F,Percent Effect,"30.3 µM, […]",-1.007%
Cc1noc(C)c1CN1C[C@H]2CN(Cc3cccc(F)c3)C[C@H]2C1.O=C(O)C(F)(F)F.O=C(O)C(F)(F)F,Percent Effect,"30.3 µM, […]",50.84%
CN1CCCCC1c1cncc(Cl)n1.Cl (stereo unspecified),Percent Effect,"30.3 µM, […]",9.533%
O=C(O)C(F)(F)F.O=C(O)C(F)(F)F.O=C(O)C(F)(F)F.O=C1C[C@@H]2[C@H](CCN2Cc2ccccn2)N1Cc1ccncc1,Percent Effect,"30.3 µM, […]",27.44%
Cc1cc(CN2C[C@@H]3COC[C@]3(CNC(=O)c3ccno3)C2)no1,Percent Effect,"30 µM, 30.03 µM",11.65%
O=C(O)C(F)(F)F.O=C(O)C(F)(F)F.c1ccc(CN2CCN3C[C@H](Oc4cncnc4)C[C@H]3C2)nc1,Percent Effect,"30.3 µM, […]",2.199%
O=C(c1ccc2c(c1)OCO2)N1CCC(C(=O)O)(c2ccccc2)CC1,Percent Effect,"30.3 µM, […]",0.8951%
CC(C)NC(=O)[C@H]1C[C@H]2NCCO[C@@H]2C1,Percent Effect,"30.3 µM, […]",20.26%
c1ccc(CN2C[C@@H]3OCCN(CC4CCCO4)[C@@H]3C2)nc1 (stereo partly specified),Percent Effect,"30 µM, 30.03 µM",15.57%
